# An excerpt weighted towards active compounds, which were near 19% of everything screened.
# Pf growth 96h: P. falciparum growth inhibition at 96 hours. 320,000 compounds, 6.9% hits. P. falciparum luciferase reporter growth, 96 h. Potency, µM (series often up to 28.7 µM), usual class: inhibitors
#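 Compounds incubated with erythrocytes infected by luciferase-expressing P. falciparum (2% hematocrit, 0.05% parasitemia final) for 96 hours, 37 C in 5% CO2. Growth inhibition scored as decreased luciferase luminescence.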
# Marburg entry inh: blocks Marburg virus binding to or entry into cells; Marburg virus pseudotyped entry inhibition, cell reporter; Potency, µM (doses to about 37.8 µM), hits mostly inhibitors; 300,000 compounds, 1.8% hits; calls by dose curve; tested in HEK293 cells
# LASV entry inh: Lassa virus entry inhibition; Lassa virus pseudotype entry inhibition, cell reporter; Potency, µM (titrated, usually from 37.9 µM), actives largely listed as inhibitors; 300,000 compounds, 1.2% hits; AID 540256; calls by dose curve; tested in HEK293 cells; further: nearly all actives have a fitted effect of over 50% in size
# Pf growth 48h: P. falciparum growth inhibition at 48 hours (one generation). P. falciparum luciferase growth in erythrocytes, 48 h. Potency, µM (top dose mostly 28.7 µM), most hits filed as inhibitors. 310,000 compounds, 5.9% hits. AID 504832
#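 Firefly luciferase activity from engineered P. falciparum reports growth; inhibitors lower the luminescent signal. Cultures contained 2% hematocrit erythrocytes at 0.1% final parasitemia.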
# Shiga toxin inh: inhibitors of Shiga toxin in Vero cells. Vero cells, Shiga toxin protein synthesis inhibition reporter. inhibition, % at 38.7 µM. 290,000 compounds, 9.2% hits. AID 2315; in the data active means inhibition mostly above about 28%, no sharp cut-off; inactive means mostly below about 43%
# CHX counter: counter-screen hit for Shiga toxin inhibitors, cycloheximide; cell reporter, cycloheximide protein synthesis inhibition counterscreen; max response, %; 300,000 compounds, 12% hits; AID 2314; in the data active means max response mostly above about 13%, no sharp cut-off; inactive means mostly below about 14%; further: read at 38.3 µM for the half of the compounds with a filed dose
# Hits are given with their value; n = inactive; u = inconclusive; x = no result given; ! = not active in a repeat; [ ] = remark or other dose. Unless noted, the call rests on the fitted dose curve; in most records, active means well fitted inhibition curve with a large enough effect; inconclusive means small, poorly fitted or top-dose-only effect, or another doubt; inactive means no such curve, though single readings can be large or run the other way.
SMILES,Pf growth 96h,Marburg entry inh,LASV entry inh,Pf growth 48h,Shiga toxin inh,CHX counter
CCOc1ccc(C(C(=O)NCC2CCCO2)N(C(=O)c2snc(C(N)=O)c2N)c2ccccc2F)cc1 (centres undefined),u,u,7.1µM,u,n,n
COC(=O)C1=C(c2ccc(-c3ccccc3)c(F)c2)C[C@@H]2CC[C@H]1N2C(=O)NC1Cc2ccccc2C1,u,x,x,9.3µM,x,x
COc1ccc(CCNC(=O)COc2ccc(-c3ccccc3)cc2)cc1OC,u,n,n,n,n,n
O=c1c2ccccc2nc(-c2ccco2)n1-c1ccccc1,8.3µM,u,n,u,n,n
CC(C)(C)C(=O)Nc1sc2c(c1-c1nc3ccccc3[nH]1)CCCC2,u,u,n,9.3µM,n,n
O=C(O)c1ccc(Nc2nc(-c3ccccc3)c3ccccc3n2)cc1,u,n,n,n,n,n
O=C(Nc1ccn(Cc2c(F)c(F)cc(F)c2F)n1)c1ccc(COc2ccccc2Cl)cc1,0.23µM,u,u,u,n,n
c1ccc(CSc2nc3ccccc3[nH]2)cc1,n,u,u,n,57,44
Cc1ccc(O)c(C(=O)c2cc(C(=O)NCCC(C)C)c(=O)n(CCC(C)C)c2)c1,3.3µM,u,n,u,n,n
Cc1cc(C)nc(N2CCC(C(=O)NCc3cccs3)CC2)n1,x,n,n,n,n,n
Cc1ccc(C(=O)Nc2cccc(C(=O)NCc3ccccc3)c2)cc1,n,n,n,n,n,15
O=C([O-])c1ccccc1-[n+]1c(-c2ccccc2)cc(-c2ccccc2)cc1-c1ccccc1,4.7µM,x,x,12µM,x,x
COc1ccc(N(C(=O)C2CCCCC2)C2C=CS(=O)(=O)C2)c(OC)c1 (centres undefined),n,n,n,n,n,n
COC(=O)C1=C(c2ccccc2OCc2ccccc2)C[C@@H]2CC[C@H]1N2C(=O)NCc1ccc(C(C)(C)C)cc1,u,x,x,6.6µM,x,x
COc1ccc(-n2c(N)c(C(=O)NCc3ccco3)c3nc4ccccc4nc32)cc1OC,u,n,n,13.1µM,n,n
O=C(Nc1ccccc1F)C(Cc1ccccc1)N1Cc2ccccc2C1=O (centres undefined),x,x,n,x,x,x
CC1=CC(C)(C)Nc2ccc(OC(=O)CN3C(=O)c4cccc5cccc(c45)C3=O)cc21,u,n,n,7.4µM,n,n
Cc1ccc(-c2nnc(Nc3ccccc3)o2)cc1,u,1.6µM,u,n,n,24
COc1cccc(NC(=O)N2CCCCCC2)c1,n,x,x,n,46,74
C[N+](C)(C)CCN(Cc1ccc(Cl)cc1)c1ccccn1,2.3µM,u,n,6.6µM,n,n
Cc1ccc(-c2nc(C)c(CCNC(=O)C(=O)Nc3ccc4c(c3)OCCO4)s2)cc1,x,x,n,x,x,x
CC(C)c1ccc(OCc2ccc(C(=O)N(C)C)o2)cc1,n,u,u,n[0.00184 µM],151,65
CC(=O)Cc1nsc(NC(=O)c2ccc(COc3cccc(C)c3)o2)n1,n,n,n,n,n,n
N/C(=N\C(=S)Nc1ccccc1)c1ccccc1,n,u,n,n,99,40
Cc1ccccc1C(=O)N1CCN(c2ccccn2)CC1,n,n,n,n,n,n
SMILES,Pf growth 96h,Marburg entry inh,LASV entry inh,Pf growth 48h,Shiga toxin inh,CHX counter
COc1ccc2[nH]cc(CCn3ccc(O)c(C/C=C/c4ccccc4)c3=O)c2c1,u,u,u,9.3µM,n,n
COc1cc(N/C(N)=N/c2nc(C)cc(C)n2)c(OC)cc1Cl,n,9.2µM,n,u,n,n
N#CCc1ccc(NC(=O)c2ccc(S(=O)(=O)N3CCCC3)cc2)cc1,n,n,n,u,n,n
CN(CCN1CCOCC1)C(=O)c1cc(COc2ccc(F)c(F)c2)on1,n,u,u,n,n,33.9
COc1cc(NC(=O)c2ccccc2C)c(OC)cc1NC(=O)CN1CCOCC1,n,n,u,u,n,n
N#Cc1cc2c(nc1SCC(=O)Nc1cccc(F)c1)C1CCN2CC1,x,u,n,x,x,x
CCCOC(=O)c1ccc(Oc2cn[nH]c2-c2ccc(O)cc2O)cc1,13µM,x,x,u,n,n
CC(C)Oc1ccc(C(=O)NC(=S)N2CCOCC2)cc1,u,n,n,n,45,32
Cc1ccccc1-n1c(-c2ccco2)nc2ccccc2c1=O,n,u,n,u,n,n
CCCOC(=O)c1ccc(Oc2cn[nH]c2-c2ccc(OCC(=O)NN)cc2O)cc1,9.3µM,x,x,u,n,n
COc1cc(Cl)ccc1OCc1cc(C(=O)N(C)C2CC(C)(C)NC(C)(C)C2)no1,n,n,u,n,n,n
CCN1/C(=C2\C(=O)N(C)C(=S)N2C)C=Cc2ccccc21,n,u,n,u,n,n
COc1cc(C(=S)N2CCCC2)ccc1OCc1ccccc1,n,u,n,n,66,30
Brc1ccc(/C=C/C=N/Nc2nc3ccccc3s2)cc1,n,n,n,n,49,n
CN(C(=O)c1cccnc1)c1nnc(-c2ccccn2)s1,n,u,n,n,n,51
COC(=O)C1=C(c2cccc(OCc3ccccc3)c2)C[C@@H]2CC[C@H]1N2C(=O)NCc1ccccc1,u,x,x,13.1µM,x,x
CCc1cccc(NS(=O)(=O)c2ccc3c(c2)n(C)c(=O)c(=O)n3C)c1,x,n,n,x,x,x
CC(C)c1ccc(OCc2ccc(C(=O)NN3CCN(C)CC3)o2)cc1,u,u,n,n,170,79
O=c1[nH]c(-c2ccccc2)nc2sc(-c3ccccc3)cc12,n,u,u,n,n,n
COc1cc2cc(C(c3nnnn3C3CCCCC3)N(C)C3CCCCC3)c(=O)[nH]c2cc1OC (centres undefined),n,n,u,5.9µM,n,n
C[N+]12CCC(CC1)C(=C(c1ccccc1)c1ccccc1)C2,0.586µM,n,u,0.738µM,n,n
Cc1cccc2c(SCC(N)=O)nc(-c3ccccc3)nc12,n,x,x,n,n,n
O=C(Nc1ccc(F)cc1)Nc1nnc(-c2ccccc2)o1,n,u,n,n,n,n
CCOc1ccc(Cc2noc3c2C(=O)CCC3)cc1OCC,n,n,n,n,n,n
CCOc1ccccc1Oc1coc2cc(OC(=O)N(C)C)ccc2c1=O,n,x,x,n,55,36
O=C1c2ccccc2-n2c1nc1ccccc1c2=O,0.0037µM,x,x,0.33µM,52!,n
CCOc1ccc(NC(=O)C/C(C)=N/NC(=O)Cc2ccc(Cl)cc2)cc1,u,n,n,n,n,n
Fc1ccc(NC(=S)Nc2ccc(Cl)cc2)cc1,n,n,n,n,n,n
O=C(Nc1ccc(F)cc1)c1ccccc1NC(=O)C1CCCCC1C(=O)O (centres undefined),x,u,n,x,x,x
